According to PubChem BioAssay (EPA / NIEHS):
Results filed as inconclusive are left out. Some structures have more than one record in an assay (separate samples or runs), and their calls can disagree. Activity calls are given as the source filed them. Rule for the calls: active = hit-call score of the fitted dose curve at least 0.9, where 1 is the maximum; inconclusive = response in the unintended direction; inactive = score below 0.9.

What follows are molecules tested against Retinoic acid receptor RXR-alpha (Homo sapiens) (UniProt P19793) (assay: OT_NURR1_NURR1RXRa_0480: Odyssey Thera (OT) 8-hour HEK293T Protein Complementation Assay for Nurr1/retinoid X receptor (RXR) (AID 2283385)).
Procedure: OT_NURR1_NURR1RXRa_0480 is a cell-based assay that uses HEK293T, a human kidney cell line, with measurements taken at 8 hours after chemical dosing in a 384-well plate.OT_NURR1_NURR1RXRa_0480 is one of one assay component(s) measured or calculated from the OT_NURR1_NURR1RXRa_0480 assay. It is designed to make measurements of protein fragment complementation, a form of binding reporter, as detected with fluorescence intensity signals by Protein-fragment Complementation technology.Data from the assay component OT_NURR1_NURR1RXRa_0480 was analyzed into 1 assay endpoint. This assay endpoint, OT_NURR1_NURR1RXRa_0480, was analyzed in the positive analysis fitting direction relative to DMSO as the negative control and baseline of activity. Using a type of binding reporter, measures of receptor for gain-of-signal activity can be used to understand the binding at the pathway-level as they relate to the gene RXRA. Furthermore, this assay endpoint can be referred to as a primary readout, because the performed assay has only produced 1 assay endpoint. To generalize the intended target to other relatable targets, this assay endpoint is annotated to the nuclear receptor intended target family, where the subfamily is non-steroidal.
Protein-fragment complementation assay, or PCA, is a method for the identification and quantification of protein-protein interactions. In the PCA, the proteins of interest ("bait" and "prey") are each covalently linked to fragments of a third protein (e.g. DHFR, which acts as a "reporter"). Interaction between the bait and the prey proteins brings the fragments of the reporter protein in close proximity to allow them to form a functional reporter protein whose activity can be measured.

Chain of Retinoic acid receptor RXR-alpha (Homo sapiens) (P19793 whole entry, looked up, the tested form may be a part): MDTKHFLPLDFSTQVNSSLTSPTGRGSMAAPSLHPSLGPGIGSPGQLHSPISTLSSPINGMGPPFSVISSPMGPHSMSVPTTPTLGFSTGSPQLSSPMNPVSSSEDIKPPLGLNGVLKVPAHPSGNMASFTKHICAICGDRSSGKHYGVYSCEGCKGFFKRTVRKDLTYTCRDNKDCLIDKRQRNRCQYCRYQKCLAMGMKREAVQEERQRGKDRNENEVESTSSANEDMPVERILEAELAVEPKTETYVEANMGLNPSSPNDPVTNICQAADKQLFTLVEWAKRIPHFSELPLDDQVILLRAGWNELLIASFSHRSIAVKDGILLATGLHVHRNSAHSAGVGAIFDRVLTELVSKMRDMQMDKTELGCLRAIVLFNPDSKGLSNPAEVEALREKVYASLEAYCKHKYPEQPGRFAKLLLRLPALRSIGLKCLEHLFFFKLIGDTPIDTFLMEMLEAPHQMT

Question: For O=C(N[C@@H](Cc1ccccc1)[C@@H](O)C(=O)N1C[C@@H](O)[C@@H](O)C1)c1cc2cc(Cl)ccc2[nH]1, which outcome is on record?
Answer: inactive

Question: For NCC1(Cc2noc(=O)[nH]2)CCCCC1, which outcome is on record?
Answer: inactive

Question: With Cc1c(C(=O)O)c(O)cc2c1C(=O)c1c(O)c([C@@H]3O[C@H](CO)[C@@H](O)[C@H](O)[C@H]3O)c(O)c(O)c1C2=O as the molecule, how does the AC50 read?
Answer: 50 µM (active)

Question: And the outcome?
Answer: inactive

Question: For Oc1ccc2c(c1)OC[C@@H](N1CCC(O)(c3ccc(F)cc3)CC1)[C@H]2O, which outcome is on record?
Answer: inactive

Question: For O=c1[nH]cc(F)c(=O)[nH]1, which outcome is on record?
Answer: inactive

Question: Which results are given for C1CCC(SSC2CCCCC2)CC1?
Answer: outcome: inactive; AC50: 79.5 µM (active)

Question: How did the outcome turn out when CC=Cc1ccc(O)c(OC)c1 was run?
Answer: inactive

Question: How did the outcome turn out when NCCO was run?
Answer: inactive

Question: What does the source list for CC1=C(/C=C/C(C)=C/C=C/C(C)=C/CO)C(C)(C)CCC1?
Answer: AC50: 18.5 µM (active); outcome: inactive

Question: For CCOC(=O)CCC(=O)OCC, which outcome is on record?
Answer: inactive

Question: Which outcome does the source give for O=C(O)CCCCC(=O)O here?
Answer: inactive

Question: Which outcome does the source give for Cc1ccc(C)c(O)c1C here?
Answer: inactive

Question: CCOc1ccc2c(c1)C(C)=CC(C)(C)N2 was tested. Which outcome did it give?
Answer: inactive

Question: Which AC50 does the source give for CN1CCN(Cc2cc(-c3ccc4[nH]c(=O)oc4c3)co2)[C@@H](c2ccc(F)cc2)C1 here?
Answer: 10.1 µM (active)

Question: For CCCc1cc(=O)[nH]c(=S)[nH]1, which outcome is on record?
Answer: inactive

Question: Which outcome does the source give for CC(CO)OC(C)CO (stereo not given) (tested in a mixture with another compound) here?
Answer: inactive

Question: For Cc1oc(-c2ccccc2)nc1CCOc1cccc2c1ccn2CCC(=O)O, which outcome is on record?
Answer: inactive

Question: With CC(=O)Oc1ccccc1C(=O)O as the molecule, how does the outcome read?
Answer: inactive

Question: Which outcome does the source give for COCCOC[C@H](CC1(C(=O)NC2CCC(C(=O)O)CC2)CCCC1)C(=O)Oc1ccc2c(c1)CCC2 (stereo not given in full) here?
Answer: inactive

Question: How did the outcome turn out when CCc1c(C(=O)NN2CCCCC2)nn(-c2ccc(Cl)cc2Cl)c1-c1ccc(Br)cc1 was run?
Answer: inactive

Question: How did the outcome turn out when Cc1cccc([N+](=O)[O-])c1C was run?
Answer: inactive

Question: With CCCCC(CC)COC(=O)CC(C(=O)OCC(CC)CCCC)S(=O)(=O)O (stereo not given) as the molecule, how does the outcome read?
Answer: inactive

Question: How did the outcome turn out when CNC(=O)[C@H]1O[C@@H](n2cnc3c(NCc4cc(Cl)ccc4OCc4cc(C)no4)ncnc32)[C@H](O)[C@@H]1N was run?
Answer: inactive

Question: Which AC50 does the source give for O=C(OCCCCCOC(=O)c1ccccc1)c1ccccc1 here?
Answer: 72.2 µM (active)

Question: And the outcome?
Answer: inactive

Question: With CCCCOC(=O)CCCCCCCCC(=O)OCCCC as the molecule, how does the outcome read?
Answer: inactive

Question: How did the outcome turn out when COc1ccc(C)cc1N was run?
Answer: inactive

Question: For CCCCCCOCCO, which outcome is on record?
Answer: inactive

Question: For CCCCCCCCCCCCCO, which outcome is on record?
Answer: inactive

Question: What about the AC50 of the same molecule?
Answer: 67.5 µM (active)

Question: For Cc1cc(=O)[nH]c(=S)[nH]1, which outcome is on record?
Answer: inactive

Question: With FC(F)(F)C(F)(F)C(F)(F)C(F)(F)C(F)(F)C(F)(F)CCI as the molecule, how does the outcome read?
Answer: inactive

Question: With COc1ccc(S(=O)(=O)N2C(=O)[C@@](c3ccccc3OC)(N3C[C@H](O)C[C@H]3C(=O)N(C)C)c3cc(Cl)ccc32)c(OC)c1 as the molecule, how does the outcome read?
Answer: inactive

Question: For CCCCCCCCCCO, which outcome is on record?
Answer: inactive

Question: Nc1nc(N)c2nc(CNc3ccc(C(=O)N[C@@H](CCC(=O)O)C(=O)O)cc3)cnc2n1 was tested. Which outcome did it give?
Answer: inactive

Question: How did the outcome turn out when CCCCc1ccc2c(n1)[C@@H](c1ccc(OC)cc1C[C@H](C)C(=O)O)[C@H](C(=O)O)[C@H]2c1ccc2c(c1)OCO2 was run?
Answer: inactive

Question: Which outcome does the source give for CC(C)(C)c1cc(O)c(C(C)(C)C)cc1O here?
Answer: inactive
